# Compounds without any hit were thinned out: in the full panel of roughly 83,000, 20% have a hit.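 Single-dose data. Exposure time 48 hours. Values below 10 considered active.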 Activity calls are given as the source filed them.
# System: MDA-MB-468 breast
# Assay: NCI-60 one-dose screen, 48 h (100 = growth as untreated, 0 = no growth, -100 = all killed)
# Details: 10 µM unless noted
row,SMILES,growth
1,Cc1ccc(-c2nn(C)c(=O)c3noc(-c4ccc(C)cc4)c23)cc1,19.8% (inactive)
2,CC(C)C1=C[C@@]23CC[C@H]4[C@](C)(COCCC#N)CCC[C@]4(C)[C@H]2C[C@@H]1[C@@H]1[C@H]3[C@@H](OCCC#N)CC[C@@H]1OCCC#N,-4.51% (active)
3,CCC(C)(c1ccc(O)c(C)c1)c1ccc(O)c(C)c1,70.1% (inactive)

# Source: PubChem BioAssay (NCI)
